Compounds with a hit are over-represented: about 19% of the library has one in this group of screens.
IL1B secr inh: blocks inflammasome-driven IL-1 beta release; THP-1 LPS/ATP IL-1B secretion, AlphaLISA, 16 h; stronger effect = lower value; activity change, % at 57.5 µM; 4.7% of 360,000 active; in the data active = activity change below about -50%; inconclusive = mostly about -30% to -49%
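THP-1 cells pretreated 1 hr with compounds (up to 57.5 uM final), then stimulated with LPS (250 ng/mL final) plus ATP (1.25 mM final); secreted IL-1B measured by AlphaLISA after 16 hr, decreased signal indicating inhibition.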
uPA generation: cell surface uPA generation inhibition; cell surface uPA generation assay, qHTS; Potency, µM (titrated, usually from 38.3 µM), most hits filed as inhibitors; 0.31% of 330,000 active; active = well fitted inhibition curve with a large enough effect; inconclusive = small, poorly fitted or top-dose-only effect; inactive = no such curve, though single readings can be large or run the other way; tested in mouse RAW 264.7 cells; also: nearly all actives have a fitted effect of over 55% in size
HT1080 IDH1KD tx: kills HT-1080 cells with IDH1 knockdown. AID 686971. HT-1080 IDH1 knockdown viability, ATP luminescence, 48 h. 2% of 360,000 active. Potency, µM (top dose mostly 46.1 µM), usual class: cytotoxic
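% activity derives from luminescence (CellTiter-Glo), normalised to DMSO and no-cell wells. HT-1080-IDH1KD cells, 750/well, had 48 h compound exposure at 37 °C.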
HT1080-NT tox: kills 2HG-producing HT-1080-NT fibrosarcoma cells; Potency, µM (highest dose often 46.1 µM), actives largely listed as cytotoxic; 1.6% of 360,000 active; HT-1080-NT fibrosarcoma viability, CellTiter-Glo ATP luminescence, 48 h; AID 686970;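 also: NT is the 2HG producing partner of a matched IDH1 knockdown line; nearly all actives have a fitted effect of over 55% in size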
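750 cells/well, RPMI + 5% FBS; 2 h settle, compound pin-transfer, 48 h at 37 degrees C. CellTiter-Glo 10 min RT, luminescence. Normalized to DMSO and media-only wells.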
TDP1 cell CPT: growth inhibition of DT40 Tdp1-/-;hTDP1 cells with camptothecin (screen for TDP1 inhibitors) | chicken DT40 Tdp1-/-;hTDP1 cells + 20 nM CPT, ATP luminescence, 48 h | Potency, µM (doses to about 46.2 µM), actives largely listed as inhibitors | 12% of 420,000 active; also: nearly all actives have a fitted effect of over 55% in size
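Cell growth measured by CellTiter-Glo luminescence after a minimum 48 h, 37 C compound exposure with 20 nM CPT in Tdp1-knockout DT40 cells stably expressing hTDP1, seeded 400/well; qHTS titration format.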
TDP1 cell noCPT: qHTS for Inhibitors of human tyrosyl-DNA phosphodiesterase 1 (TDP1): qHTS in cells in absence of CPT; DT40 Tdp1-/- hTDP1 cells, no CPT, ATP luminescence, 48 h; Potency, µM (doses to about 46.2 µM), hits mostly inhibitors; 15% of 420,000 active; AID 686978, 2013; also: nearly all actives have a fitted effect of over 55% in size
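Stably hTDP1-transfected Tdp1-null chicken DT40 cells were treated with library compounds minus camptothecin and grown for at least 48 hr at 37 °C, after which cellular ATP was quantified by luminescence.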
Large screens that a line does not name were inactive. Unless noted, calls follow the shape of the dose curve; as a rule, active = well fitted curve in the direction sought with a large enough effect; inconclusive = small, poorly fitted or top-dose-only effect, or another doubt; inactive = no such curve, though single readings can be large; an effect the other way counts as inactive or inconclusive.

CCOC(=O)c1nn(-c2ccc(F)cc2)c(-c2ccccc2)c1C(=O)c1ccccc1	TDP1 cell CPT inconclusive, TDP1 cell noCPT 16µM
CCn1c(SCC(=O)Nc2ccc(C)cc2)nc2sc3c(c2c1=O)CCN(C)C3	TDP1 cell CPT inconclusive, TDP1 cell noCPT inconclusive
Nc1nc(NCCCN2CCOCC2)nc(Nc2ccc(F)cc2)c1[N+](=O)[O-]	TDP1 cell CPT inconclusive, TDP1 cell noCPT inconclusive
CCc1ccc(CCC(=O)Nc2sc3c(c2C#N)CCCC3)o1	HT1080 IDH1KD tx 4.5µM, HT1080-NT tox 4µM, TDP1 cell CPT 5µM, TDP1 cell noCPT 3.5µM (no result: uPA generation)
CC(=O)OC(C)OC(=O)C(C)c1ccc(-c2ccccc2)c(F)c1 (stereo not given)	none (no result: IL1B secr inh, uPA generation, HT1080 IDH1KD tx, HT1080-NT tox)
COc1ccc(CCNC(=O)c2ccc(CSc3ccccc3)o2)cc1	IL1B secr inh -59
Cc1ccc(C(NC(=O)C2CCCCC2)c2c(O)ccc3ccccc23)cc1 (stereo not given)	HT1080 IDH1KD tx inconclusive, TDP1 cell CPT 16µM, TDP1 cell noCPT 21µM
CC1=C(C(=O)Nc2ccccc2C)C(c2cccnc2)n2nc(SCc3ccccc3F)nc2N1 (stereo not given)	none (no result: IL1B secr inh, uPA generation, HT1080 IDH1KD tx, HT1080-NT tox)
Cc1ccc(C(=O)N2[C@@H]3CN(C)C(=O)[C@@]2(Cc2ccccc2)[C@H]2C(=O)N(Cc4ccccc4)C(=O)[C@@H]32)cc1	TDP1 cell CPT 0.0052µM, TDP1 cell noCPT inconclusive
Cc1ccc(S(=O)(=O)NC(CC(=O)O)c2cccs2)cc1 (stereo not given)	uPA generation inconclusive
Cc1cc(C)cc(OCC(=O)N/N=C/c2ccc([N+](=O)[O-])o2)c1	IL1B secr inh -64, TDP1 cell noCPT inconclusive (no result: uPA generation)
COc1ccc(Cl)cc1NS(=O)(=O)c1ccc2c(c1)NC(=O)CC(=O)N2	none (no result: IL1B secr inh, uPA generation, HT1080 IDH1KD tx, HT1080-NT tox)
O=C(Nc1ccc(NC(=O)C2CC2)cc1)c1cccs1	IL1B secr inh inconclusive
CC1(OC(=O)CCc2ccccc2)C(=O)C=C2C=C(c3ccc(C#N)cc3)N(C3CCCCC3)C=C2C1=O (stereo not given)	TDP1 cell CPT 26µM, TDP1 cell noCPT inconclusive
CNC(=O)N(O)C1N(C)C(=O)N(CC(=O)OC)C1(C)C (stereo not given)	none
CCc1ccc(C2N=C(N)Nc3nc4ccccc4n32)cc1 (stereo not given)	TDP1 cell CPT 16.4µM, TDP1 cell noCPT 18.4µM (no result: IL1B secr inh, uPA generation, HT1080 IDH1KD tx, HT1080-NT tox)
CCCSc1nnc(CNC(=O)C23CC4CC(CC(C4)C2)C3)n1Cc1ccccc1	TDP1 cell CPT 16µM, TDP1 cell noCPT inconclusive
Cc1ccc(C)c(N2CCN(C(=O)c3nn(C)c4c3CS(=O)(=O)c3ccccc3-4)CC2)c1	IL1B secr inh inconclusive, TDP1 cell CPT 23.1µM, TDP1 cell noCPT 23.1µM
Cn1cc(C(=O)O)c(=O)c2cc(S(=O)(=O)N3CCOCC3)ccc21	TDP1 cell CPT 16µM, TDP1 cell noCPT 23µM (no result: IL1B secr inh, uPA generation, HT1080 IDH1KD tx, HT1080-NT tox)
O=C(NCC1CCC2(CCN(Cc3cc4ccccc4o3)CC2)O1)c1ccccc1 (stereo not given)	none (no result: IL1B secr inh, uPA generation, HT1080 IDH1KD tx, HT1080-NT tox)
CC(=O)c1sc2c(c1C)c(=O)n(-c1ccc(Cl)cc1)c(=O)n2Cc1cc(=O)n2cc(Cl)ccc2n1	none (no result: IL1B secr inh, uPA generation, HT1080 IDH1KD tx, HT1080-NT tox)
O=C(CSc1ncnc2ccccc12)Nc1cc(S(=O)(=O)N2CCCCC2)ccc1Cl	TDP1 cell CPT inconclusive, TDP1 cell noCPT 26µM
COc1ccccc1NC(=O)c1ccc(S(=O)(=O)N(C)c2ccccc2)cc1	TDP1 cell noCPT inconclusive
O=C(CCc1nc2ccccc2c(=O)[nH]1)Nc1nc(-c2cccs2)cs1	TDP1 cell CPT inconclusive, TDP1 cell noCPT inconclusive
Cc1ccc(C)c(S(=O)(=O)Nc2ccc(O)c(C(=O)O)c2)c1	none
CCOC(=O)c1c(NC(=O)C2CCCCC2C(=O)O)sc2c1CCCCC2 (stereo not given)	none
O=C(CSc1nc2c(c(=O)n1-c1ccccc1)SCC2)N1CCN(c2ccccc2)CC1	TDP1 cell CPT 18µM, TDP1 cell noCPT inconclusive
Nc1ccccc1-c1ccc([N+](=O)[O-])cc1	HT1080 IDH1KD tx inconclusive, HT1080-NT tox inconclusive
Cc1ccc(OCC(=O)N/N=C/C=C/c2ccco2)cc1	TDP1 cell CPT 8.2µM, TDP1 cell noCPT 7.3µM
COC(=O)[C@]1(C)CCC[C@@]2(C)C3CC[C@@]4(C)C[C@]3(CCC21)CC(=O)N4 (stereo not given in full)	TDP1 cell CPT inconclusive, TDP1 cell noCPT inconclusive
COc1ccc(/C=C(/NC(=O)c2ccccc2)C(=O)N/N=C/c2ccc3c(c2)OCO3)cc1OC	IL1B secr inh -69, HT1080-NT tox inconclusive
C/C(=C\c1ccco1)CN1CCOc2ccc(C(C)(O)COc3ccccc3)cc2C1 (stereo not given)	TDP1 cell noCPT inconclusive (no result: IL1B secr inh, uPA generation, HT1080 IDH1KD tx, HT1080-NT tox)
COc1ccc(N/N=C(\C#N)C(=N)N2CCCCC2)cc1	uPA generation inconclusive, TDP1 cell noCPT inconclusive
COc1cc(NC(N)=S)c(OC)cc1Cl	none
N#CC1(NC(=O)CN2CCN(S(=O)(=O)c3ccccc3F)CC2)CCCC1	none
CCC1CCCCN1CCCNC(=O)c1cn(CC)c2ccc(S(=O)(=O)N3CCc4ccccc4C3)cc2c1=O (stereo not given)	IL1B secr inh -99, TDP1 cell CPT inconclusive, TDP1 cell noCPT inconclusive
Cc1ccc(-c2nc(C3CCN(S(=O)(=O)c4ccc(C(F)(F)F)cc4)CC3)no2)cc1	none
COc1ccc(/C=N/N2CCOCC2)cc1Cn1cc([N+](=O)[O-])cn1	none
OC(COc1ccc2c(c1)CCC2)Cn1cnc2ccccc21 (stereo not given)	TDP1 cell CPT 10µM, TDP1 cell noCPT 18µM
O=C(NCCc1ccc2c(c1)OCO2)Oc1ccccc1	TDP1 cell CPT inconclusive, TDP1 cell noCPT inconclusive (no result: uPA generation)
CCS(=O)(=O)N1CCC(c2nc(-c3ccc(C(F)(F)F)cc3)no2)CC1	TDP1 cell CPT 8.91µM, TDP1 cell noCPT 14.1µM (no result: uPA generation)
CC(C)c1ccc(NC(=O)c2ccccc2NC(=O)C2CCCCC2C(=O)O)cc1 (stereo not given)	none
O=c1[nH]c(CN(CCO)CCO)nc2c1C1(CCCCC1)Cc1ccccc1-2	IL1B secr inh inconclusive, TDP1 cell CPT inconclusive
Cc1ccc(OCCCC(=O)Nc2cc(S(=O)(=O)N3CCOCC3)ccc2N2CCOCC2)cc1	TDP1 cell CPT 21µM, TDP1 cell noCPT 23µM
CCCn1nc([N+](=O)[O-])c(C(C#N)c2nc3ccccc3s2)c(Cl)c1=O (stereo not given)	IL1B secr inh -102, HT1080 IDH1KD tx 1.1µM, HT1080-NT tox 2.8µM, TDP1 cell CPT 18µM, TDP1 cell noCPT 16µM (no result: uPA generation)

Screens deposited in PubChem by National Center for Advancing Translational Sciences (NCATS).
